Experimental findings from PubChem BioAssay (Tox21) are described below.

Each structure is given as a SMILES string. Records with an inconclusive call do not appear. A number with no mark means an inactive call. Calls of active or inactive are those of the source. Calls come from the whole dose curve.
% is set by controls: 0 for no effect and ±100 for the full control effect.

In this test the target is Acetylcholinesterase (Homo sapiens) (UniProt P22303). The test is described as follows: Acetylcholinesterase (AChE) small molecule antagonists: fluorescence cell-based qHTS assay (AID 1347398). Note: nearly all actives have a fitted effect of over 50% in size. Particulars: SH-SY5Y cells; Potency: AChE activity; outcome: AChE activity; series mostly up to 115 µM; activity change, negative = inhibition: at the top concentration. Summed up: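 Cellular AChE activity read as thiocholine from acetylthiocholine hydrolysis, detected by Thiolite Green fluorescence at 490/520 nm after 40 min at room temperature. Compounds were pre-incubated 30 min at 37 C on adherent SH-SY5Y cells.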
Chain of Acetylcholinesterase (Homo sapiens) (P22303 whole entry, looked up): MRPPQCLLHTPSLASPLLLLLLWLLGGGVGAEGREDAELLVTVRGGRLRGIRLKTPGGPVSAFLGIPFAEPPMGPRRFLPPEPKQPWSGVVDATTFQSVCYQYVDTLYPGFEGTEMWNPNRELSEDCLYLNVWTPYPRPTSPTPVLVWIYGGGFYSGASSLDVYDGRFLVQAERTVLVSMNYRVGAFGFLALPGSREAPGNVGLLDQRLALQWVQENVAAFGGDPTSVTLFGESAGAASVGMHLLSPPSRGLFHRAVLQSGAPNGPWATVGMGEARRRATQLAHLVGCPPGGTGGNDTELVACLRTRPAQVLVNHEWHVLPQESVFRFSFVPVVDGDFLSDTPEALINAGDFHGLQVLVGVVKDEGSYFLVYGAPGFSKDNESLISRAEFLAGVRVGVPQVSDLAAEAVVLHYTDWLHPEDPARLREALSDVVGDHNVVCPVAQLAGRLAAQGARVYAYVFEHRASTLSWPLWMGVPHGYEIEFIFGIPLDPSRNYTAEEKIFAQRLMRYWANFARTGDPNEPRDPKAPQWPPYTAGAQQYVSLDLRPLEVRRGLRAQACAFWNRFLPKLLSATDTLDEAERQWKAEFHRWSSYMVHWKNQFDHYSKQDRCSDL
For the molecule `CCC(C)(C)C1CCC(O)CC1` (stereo not given), the “activity change, negative = inhibition” value was 5.32%.
`CCOC(=O)NNc1nncc2ccccc12`: the Potency result is “inactive”.
For `CN(C)CCc1c[nH]c2ccc(C[C@H]3COC(=O)N3)cc12`, the “activity change, negative = inhibition” value is -0.591% [at 53.7 µM].
With `C=CC(=O)OCC(CO)(COC(=O)C=C)COC(=O)C=C`, the Potency result was “inactive”.
As for `CCN(O)CC`, the “activity change, negative = inhibition” value is -14.1%.
On to `O=C(O)Cc1ccccc1Nc1c(Cl)cccc1Cl`, for which the Potency entry was “inactive”.
Consider `ClC/C=C\CCl`, for which the “activity change, negative = inhibition” value was 9.88%.
`COC(=O)Nc1nc2ccc(S(=O)c3ccccc3)cc2[nH]1` (stereo not given): the Potency result is “inactive”.
On the same count and under the same terms, the entry for `CC#C[C@]1(O)CC[C@H]2[C@@H]3CCC4=CC(=O)CCC4=C3[C@@H](c3ccc(N(C)C)cc3)C[C@@]21C` is “inactive”.
For the molecule `Cc1ccc2ccccc2n1`, the “activity change, negative = inhibition” value is 4.01%.
Turning to `CC1OC1C1CCC2(C)OC2C1` (stereo not given), the “activity change, negative = inhibition” value was -0.0092%.
As for `CCN(Cc1cccc(S(=O)(=O)O)c1)c1ccccc1`, the “activity change, negative = inhibition” value was 2.91%.
Turning to `COC1=C(OC)C(=O)C(CCCCCCCCCCO)=C(C)C1=O`, the “activity change, negative = inhibition” value was -6.62% [at 53.7 µM].
On to `Cc1cccc(N(C)C(=S)Oc2ccc3ccccc3c2)c1`, for which the Potency result is “inactive”.
Turning to `Cc1cc(C)c(C(=O)O)c(C)c1`, the “activity change, negative = inhibition” value is -0.863%.
Same read-out and setting: the figure for `CC(C)(O)c1coc(S(=O)(=O)NC(=O)Nc2c3c(cc4c2CCC4)CCC3)c1` is -8.04%; for `CCCCCCCCN(C)C` it is 2.74%.
For `CC(C)(C)[C@@H](O)[C@@H](Cc1ccc(Cl)cc1)n1cncn1`, the Potency entry is “inactive”.
On to `COC1CCC=CO1` (stereo not given), for which the “activity change, negative = inhibition” value was 4.28%.
Still for that read-out and setting: the same measure for `O=c1cc(-c2ccccc2)oc2ccccc12`: -17.2%; for `O=C1[C@@H]2[C@H]3CC[C@H](C3)[C@@H]2C(=O)N1CCCCN1CCN(c2ncccn2)CC1`: -6.12% [at 53.7 µM].
Turning to `C=C(C)C(=O)OCC(CC)(COC(=O)C(=C)C)COC(=O)C(=C)C`, the Potency result is “inactive”.
For `CCCCCC1C(=O)CCC1CC(=O)OC` (stereo not given), the Potency entry was “inactive”.
`O=C(O)Cc1ccccc1Oc1ccc(Cl)cc1Cl`: the “activity change, negative = inhibition” value is 6.91% [at 53.7 µM].
Regarding `C=CCCCCCC`, the “activity change, negative = inhibition” value was -0.317%.
On to `CC(=O)Oc1ccc(C2(c3ccc(OC(C)=O)cc3)Oc3ccccc3NC2=O)cc1`, for which the “activity change, negative = inhibition” value is -11.8% [at 53.7 µM].
Still for that read-out and setting: the figure for `C=C(C)C(=O)OCCCCCCCC(C)C` is 0.0438%; for `CN(C)Cc1cc(C(C)(C)C)c(O)c(C(C)(C)C)c1` it is -0.888%; for `Cc1c[nH]c(=O)[nH]c1=O` it is 6.18%.
Still for that read-out and setting: the same measure for `Clc1sc(Cl)c(Cl)c1Cl`: 3.49%; for `COc1cc(-c2ccc(=O)[nH]n2)ccc1OC(F)F`: -2.81% [at 53.7 µM]; for `CCOC(C)OCC`: -0.768%.
The same measure, in the same setting: the figure for `CCCCCCCCC(CCCCCC)C(=O)O` (stereo not given) is 0.778%.
With `O=C1c2ccccc2CCc2ccccc21`, the Potency result is “inactive”.
Consider `CCCCCCCCCCCCCCCCBr`, for which the activity change, negative = inhibition is -0.68% [at 23.8 µM].
As to `CC(=O)O[Si](C)(OC(C)=O)OC(C)=O`, the “activity change, negative = inhibition” value is -3.95%.
Regarding `CCc1ccc2c(c1)C(=O)c1ccccc1C2=O`, the “activity change, negative = inhibition” value was -0.41%.
`CC(=O)O[C@H]1C[C@@H]2CC[C@@]1(C)C2(C)C`: the “activity change, negative = inhibition” value is 1.82%.
On to `C=CC(=O)OCCOC(=O)C=C`, for which the “activity change, negative = inhibition” value was 2.19%.
`O=C1[C@H](CC[C@H](O)c2ccc(F)cc2)[C@@H](c2ccc(O)cc2)N1c1ccc(F)cc1`: the “activity change, negative = inhibition” value is -10.2% [at 53.7 µM].
